High-throughput results: PubChem BioAssay, National Center for Advancing Translational Sciences (NCATS)
An excerpt weighted towards active compounds, which were near 3% of everything screened.
ClpP mod: qHTS Assay for Activators of ClpP. ATP-dependent Clp protease proteolytic subunit (Bacillus subtilis (strain 168)), P80244. purified B. subtilis ClpP, FRET peptide cleavage, 20 min. Potency, µM (top dose mostly 57.5 µM), without a hit: at the highest dose activity change, negative = active. 340,000 compounds, 1.9% hits. AID 651965, 2013; active means well fitted falling curve with a large enough effect; inconclusive means small, poorly fitted or top-dose-only effect; inactive means no such curve, though single readings can be large or run the other way; further: potency means the concentration at half of the fitted maximal effect; the source files actives as falling curves though it sought activators and does not explain the sign; nearly all actives have a fitted effect of over 65% in size
Target sequence (P80244 whole entry, looked up): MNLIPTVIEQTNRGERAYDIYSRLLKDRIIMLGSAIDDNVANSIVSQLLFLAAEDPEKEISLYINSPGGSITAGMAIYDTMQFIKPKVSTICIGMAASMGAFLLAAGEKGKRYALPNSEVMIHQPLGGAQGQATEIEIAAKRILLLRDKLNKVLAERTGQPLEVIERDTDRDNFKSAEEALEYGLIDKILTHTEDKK
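Buffer: 100 mM Tris/HCl pH8, 100 mM KCl, 0.05% low protease BSA, 2.5% glycerol, 0.01% Tween-20. ClpP 10 microg/mL final; 20 min RT; delta FRET normalized to ADEP and DMSO controls.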
Chronic BCR inh: blocks chronic active B-cell receptor signaling; ABC-DLBCL IkBa-CBG/CBR reporter, luminescence ratio, 4 h; Potency, µM (titrated, usually from 46.1 µM), for the others: at the highest dose activity change, negative = inhibition, usual class: inhibitors; 340,000 compounds, 0.05% hits; active means well fitted inhibition curve with a large enough effect in the signal ratio, with a control signal flat, not every such curve was filed as active; inconclusive means small, poorly fitted or top-dose-only effect, or effect the other way, or a change in a side signal; the % refers to the signal ratio;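 further: potency means the concentration at half of the fitted maximal effect; plate controls were basal doxycycline-induced cells for no effect and cells given 10 µM MG132 for full effect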
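Cell line TMD8 (human ABC DLBCL), stably expressing tet-inducible CBG68-IkBa fusion and CBR; IMDM/0.5% FBS; cpd up to 46 uM; dox induction, 4 h, 37C/5% CO2; dual luminescence; green/red ratio; MG132 control.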
LDHA inh: LDHA (human) enzyme inhibition. P00338. purified LDHA, NADH/diaphorase-resazurin fluorescence; active compounds read low. activity change, % (values are at about 110 or 230 µM). 480,000 compounds, 0.15% hits; in the data active means activity change below about -30%; inconclusive means mostly about -25% to -30%;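 further: plate controls were DMSO wells for no effect and wells without enzyme for full effect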
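LDH5 2 nM; NADH 0.06 mM, pyruvate 0.2 mM; 200 mM Tris pH 7.4, EDTA, Tween-20; 5 min RT. Detection: diaphorase 0.133 mg/mL + resazurin 37 µM, fluorescence ex540/em590 at 0 and 20 min; normalized to enzyme-free and DMSO wells.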
12-LOX inh: ALOX12 (human) lipoxygenase inhibition; P18054; purified 12hLO, xylenol orange hydroperoxide absorbance; Potency, µM (titrated, usually from 108 µM), inactives show at the top dose activity change, negative = inhibition, actives largely listed as inhibitors; 580,000 compounds, 1.1% hits; AID 1671190; active means well fitted inhibition curve with a large enough effect; inconclusive means small, poorly fitted or top-dose-only effect, or another doubt; inactive means no such curve, though single readings can be large or run the other way; further: potency means the concentration at half of the fitted maximal effect; on the % scale 0 is the no-effect control and ±100 the full control effect
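Hydroperoxide product was detected by ferrous iron/xylenol orange as the 573 to 405 nm absorbance ratio. Arachidonic acid at 40 uM (final) was turned over for 30 min at room temperature by 150 nM human 12hLO, pH 7.0 Hepes buffer, after 15 min compound preincubation.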
KCNH2 3.1 block: inhibitors of human KCNH2 3.1 potassium channel isoform; U2OS KCNH2 3.1, thallium flux FluxOr; active compounds read low; activity change, % (tested at about 1.8 µM); 340,000 compounds, 0.95% hits;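 active means maximum activity change below -70%; inconclusive means maximum activity change from -70% to -50%; inactive means maximum activity change above -50%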;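 further: thallium influx rate constant from kinetic fluorescence after stimulation buffer; on the % scale 0 is the no-effect control and ±100 the full control effect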
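Channel expression came from 3.1 mutant virus (1.77 x 10^8 /mL) applied to suspended U2OS cells for 4 h. Flux was tracked with FluxOr dye plus Red40 quencher, and kinetic rate constants normalized to controls.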
KCNH2 WT inh: blocks the wildtype human KCNH2 potassium channel | Q12809 | U2OS, BacMam KCNH2, thallium flux FluxOr; active compounds read low | activity change, % at 1.84 µM | 340,000 compounds, 0.37% hits | AID 720551;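 active means maximum activity change below -70%; inconclusive means maximum activity change between -70% and -50%; inactive means maximum activity change above -50%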; further: on the % scale 0 is the no-effect control and ±100 the full control effect
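U2OS cells transduced with wild-type KCNH2 virus are loaded with FluxOr dye for 45 min, and thallium flux is measured in kinetic reads before and after stimulation buffer. Rate constants are normalized to DMSO controls.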
* marks the source's active call; other numbers are inactive results; ? = inconclusive; . = no result shown; [ ] = another dose, or the depositor's remark.

SMILES	ClpP mod	Chronic BCR inh	LDHA inh	12-LOX inh	KCNH2 3.1 block	KCNH2 WT inh
Cc1ccc(NC(=O)CS(=O)CC(=O)NC(C)CCc2ccco2)cc1Cl (stereo not given)	28µM*	-2%	-6	-29%	-12	-1
Cc1ccc(N2C(=O)c3cccc4c(N5CCN(C)CC5)ccc(c34)C2=O)c2cccnc12	0%	3%	-4	.	5	4
O=C(NC1CC1)[C@@H]1C[C@H](Oc2cccnc2)CN1C(=O)CCc1ccccc1	.	.	.	31%	.	.
Cc1c(NS(=O)(=O)c2ccccc2F)c(=O)n(-c2ccccc2)n1C	.	?	-8	2%	-2	-9
O=C(c1ccccc1)N(Cc1nc2ccccc2c(=O)[nH]1)C1CCCC1	.	-17%	4	2%	-13	-6
Cn1c(=S)[nH]c2c(c1=O)C(C)(C)Cc1ccccc1-2	.	?	-5	14µM*	5	10
CNc1nc(Cl)nc2c1ncn2-c1ccccc1	1%	.	-9	-11%	-6	-2
C=C(C)C(=O)Oc1ccc(N=Nc2ccc(C)cc2)ccc1=O	-1%	.	9	22µM*	4	-12
COc1cc(OC)cc(-c2onc(C)c2C(=O)NCCc2ccc(F)cc2)c1	.	.	.	38%	.	.
CC(C[N+](C)(C)C)OC(=O)c1ccc2c(c1)OCO2 (stereo not given)	.	.	-5	25µM*	.	.
CN(Cc1cc(Cl)cc(Cl)c1O)Cc1c(O)ccc2ccccc12	.	.	6	?	-11	5
CC(C)CNc1ncnc2c1sc1nc(N3CCOCC3)c3c(c12)CC(C)(C)OC3	6.3µM*	2%	-6	0%	13	6
Cc1cc(-c2nnc(CCC(=O)NCc3cc(F)cc(C(F)(F)F)c3)o2)no1	28µM*	1%	-1	9%	-11	-10
Cc1ccc(S(=O)(=O)c2cn(Cc3ccc(F)cc3)c3cc(N4CCCC4)c(F)cc3c2=O)cc1	-5%	.	-5	-4%	.	.
CC(C)c1ccc(/C=N/NC(=O)c2ccccc2)cc1	.	.	11	12%	.	.
CCCCCCCCNc1nc(Cl)nc(NCc2ccco2)n1	1%	-1%	-7	-9%	10	-5
Cc1ccc(Cc2c(-c3ccc(Br)cc3)nc3ccc(Cl)cn23)cc1	-12%	.	-3	35µM*	.	.
Cc1ccc(S(=O)(=O)N2CCN(C)CC2)c(C)c1N(C)S(=O)(=O)c1ccc(Cl)cc1	-3%	?	-1	-7%	-94*	-4
CC(NCc1cccc(OCc2ccccc2)c1)C(O)c1ccccc1 (stereo not given)	-1%	-5%	-4	?	-148*	22
C[C@@H](C(=O)NC1CCN(Cc2ccccc2)CC1)N1C(=O)N2CCc3c([nH]c4ccccc34)[C@@]2(C)C1=O	-3%	9%	-7	-5%	-41	-41
CC(C)(C)/C(O)=C/c1nc2ccccc2[nH]c1=O	-2%	1%	-12	?	2	-4
Cc1cc(C)c(CO)c(C)c1C=O	.	.	7	?	.	.
Cc1cc(NC(=O)c2ccccc2)ccc1NC(=O)c1ccccc1Cl	134%	?	-3	27%	-6	-13
CCCCc1cc(C[C@@H]2C[C@H](NC(=O)c3cccc(F)c3)C2(C)C)no1	.	.	.	2%[176 µM]	.	.
CC(C)N1C(=O)S/C(=C/c2cn(CC#N)c3ccccc23)C1=O	.	.	11	4.5µM*	.	.
SMILES	ClpP mod	Chronic BCR inh	LDHA inh	12-LOX inh	KCNH2 3.1 block	KCNH2 WT inh
CN(C)c1cccc(C(=O)N(C)C2CCCN(Cc3ccccc3F)C2)c1 (stereo not given)	-3%	5%	1	7%	7	-71*
COc1ccc2nc(CC(C)(C)CC(=O)O)c[n+]([O-])c2c1	16µM*	-5%	3	119%	5	5
Cc1[nH][nH]c(=O)c1C(c1ccc(-c2cccc(C(=O)O)c2)o1)c1c(C)[nH][nH]c1=O	.	-4%	32	-4%	0	-4
CCCc1ccc(NC(=O)Cn2cnc3c2c(=O)n(C)c(=O)n3C)cc1	.	.	-1	-41%	.	.
CCOC(=O)C[C@@H]1C[C@@H](C(C)C)[C@H](CNC(=O)C(C)(C)C)C=C1C	.	.	.	19%[176 µM]	.	.
O=C(COc1nnc2ccccn12)N1CCN(S(=O)(=O)c2ccccc2)CC1	32µM*	.	1	-1%	0	-5
C/C=C/C=C\C(=O)Nc1cccc(C2=NOC3(C2)C[C@@H](C(N)=O)N(C(=O)c2cc([N+](=O)[O-])cc([N+](=O)[O-])c2C)C3)c1 (stereo not given in full)	0%	?	8	16µM*	0	-18
Cc1cccc(NC(=O)c2n[nH]nc2Nc2ccc(Cl)cc2)c1C	.	.	3	10%	.	.
O=C(c1ccc(Cl)cc1)N1CCOCC2(CN(Cc3ccccc3)C2)C1	.	.	.	8%[176 µM]	.	.
CCN(CC)c1ccc(C=C2C(=O)OC(c3ccccc3)OC2=O)cc1 (stereo not given)	.	2%	0	?	10	-6
CC(C)NC(=O)c1ccccc1N(Cc1ccccc1)S(C)(=O)=O	2%	-6%	3	29%	-75*	-25
O=C(NCc1ccccc1)c1ccc(CN(c2ccccn2)S(=O)(=O)c2ccccc2)cc1	20µM*	?	2	7%	11	4
COC(=O)c1cc(NC(=O)CC2CCCC2)cc(C(=O)OC)c1	.	0%	-5	2%	-73*	0
CSCCC(NC(=O)c1cccc([N+](=O)[O-])c1)C(=O)O (stereo not given)	25µM*	-2%	-4	3%	0	1
C/C=C(\C)C(=O)OC1c2c(ccc3ccc(=O)oc23)OC(C)(C)C1OC(C)=O (stereo not given)	32µM*	0%	2	0%	1	3
c1csc(C2Nc3ccccc3-c3nc4ccccc4n32)c1 (stereo not given)	11%	6%	1	-24%	3	7
COc1ccc(NC(=O)CSC2=Nc3ccccc3C3=NC(CC(=O)NCc4ccc(F)cc4)C(=O)N23)cc1 (stereo not given)	-1%	1%	-3	-17%	.	.
CCOC(=O)COc1nc(C(C)C)c2c(c1C#N)CCCC2	.	.	-3	?	.	.
Brc1ccc(-c2noc(-c3cccc4ccccc34)n2)cc1	.	.	7	17%	.	.
Cc1ccc(-c2cc([C@H]3[C@@H]4C=CCC[C@@]4(C)C(=O)N3Cc3ccccc3)ccc2F)cc1	?	-5%	-1	-57%	-11	-3
COC(=O)C1(C)CN(S(=O)(=O)c2ccc(C)cc2)c2cc(OC)ccc2C1=O (stereo not given)	13µM*	-2%	-12	19%	-12	1
COc1ccc2c(c1)CCC2=O	0%	.	-2	.	.	.
CCOC(=O)c1ccc(NC(=S)NCCC2=CCCCC2)cc1	-14%	?	-1	40µM*	5	-13
Cc1cc(O)c2c(C)c(CC(=O)NCCc3cccc(F)c3)c(=O)oc2c1	.	.	0	28µM*	.	.
COc1ccc(NC(=O)CN2CCN(CC(=O)Nc3ccc(F)cc3)CC2)cc1Cl	-3%	-8%	-3	-15%	-91*	2
CC1(C(O)(C#CC[N+]2(Cc3ccccc3Cl)CCCCC2)c2ccccc2)CCCC1 (stereo not given)	.	.	2	?	.	.
Cc1cccc(NC(=O)COc2ccc(/C=C\c3[nH]c(=O)[nH]c(=O)c3[N+](=O)[O-])cc2)c1	.	-6%	?	40µM*	-9	-8
